Drawing on the supplement of paper PMC10127200, this text covers Euclidean distance for 40 compounds.

Each structure is given as a SMILES string. Structures can show the parent of a compound that is named as a salt.

The experiment deals with FB. As to the kind of experiment: Euclidean distance of Cell Painting phenotypic profile (signed KS, 77 features) to DMSO centroid (dimensionless distance); 5 or 10 uM (library dependent); higher = stronger phenotypic change vs DMSO (phenoactivity). The following applies: 48 h. The essentials:
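Five cancer lines and a healthy fibroblast line received library compounds at 10 or 5 uM (library-dependent, 0.1% DMSO final) for 48 h. Stained cells were imaged confocally at 20X (9 fields/well). Harmony extracted 77 features, each scored as a signed Kolmogorov-Smirnov statistic against same-plate vehicle wells. Profiles were plate-position corrected, correlation-weighted and replicate-averaged at the top dose. Phenoactivity is the Euclidean distance from each profile to the median vehicle profile.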
In turn, `Cc1cccc(-c2[nH]c(C(C)(C)C)nc2-c2ccc3c(c2)OCO3)n1` returned an Euclidean distance of 2.17. As for `CCOC(=O)CC(=O)N1CCSC1COc1ccccc1OC` (stereo not given) [Moguisteine], the figure is 0.84. As for `CCNC(=O)[C@@H]1CCCN1C(=O)[C@H](CCCNC(=N)N)NC(=O)[C@H](CC(C)C)NC(=O)[C@@H](CC(C)C)NC(=O)[C@H](Cc1ccc(O)cc1)NC(=O)[C@H](CO)NC(=O)[C@H](Cc1c[nH]c2ccccc12)NC(=O)[C@H](Cc1c[nH]cn1)NC(=O)[C@@H]1CCC(=O)N1` [Leuprorelin Acetate], the figure is 0.933; as for `C=C[C@]1(C)C[C@@H](OC(=O)CS[C@@H]2C[C@H]3CC[C@@H](C2)N3C)[C@]2(C)[C@H](C)CC[C@]3(CCC(=O)[C@H]32)[C@@H](C)[C@@H]1O` [Retapamulin], 1.51; as for `CN(C)N(C)C(=O)[C@@]1(Cc2ccccc2)CCCN(C(=O)[C@@H](Cc2c[nH]c3ccccc23)NC(=O)C(C)(C)N)C1` [Anamorelin], 1.59. In turn, `Cn1cc(-c2cnn3c(N)c(Br)c([C@@H]4CCCNC4)nc23)cn1` registered an Euclidean distance of 2.96. The compound `CCCC(CCC)C(N)=O` [Valpromide] registered an Euclidean distance of 1.42. As for `COc1ccc(C2CC(=O)c3c(O)cc(OC4OC(COC5OC(C)C(O)C(O)C5O)C(O)C(O)C4O)cc3O2)cc1OC` (stereo not given) [Methyl-Hesperidin], the figure is 0.637; as for `CC1(C)S[C@@H]2[C@H](NC(=O)[C@H](N)c3ccccc3)C(=O)N2[C@H]1C(=O)OCOC(=O)[C@@H]1N2C(=O)C[C@H]2S(=O)(=O)C1(C)C` [Sultamicillin], 1.26; as for `O=c1[nH]c(=O)n([C@H]2C[C@H](O)[C@@H](CO)O2)cc1I` [Idoxuridine], 1.41. To `O=C(OC[C@H]1O[C@@H](OC(=O)c2cc(O)c(O)c(OC(=O)c3cc(O)c(O)c(O)c3)c2)[C@H](OC(=O)c2cc(O)c(O)c(OC(=O)c3cc(O)c(O)c(O)c3)c2)[C@@H](OC(=O)c2cc(O)c(O)c(OC(=O)c3cc(O)c(O)c(O)c3)c2)[C@@H]1OC(=O)c1cc(O)c(O)c(OC(=O)c2cc(O)c(O)c(O)c2)c1)c1cc(O)c(O)c(OC(=O)c2cc(O)c(O)c(O)c2)c1` [Tannic acid] belongs 1.45. `NC1CCN(c2nc3c(cc2F)c(=O)c(C(=O)O)cn3-c2ccc(F)cc2F)C1` (stereo not given) [Tosufloxacin p-Toluenesulfonate Hydrate] yielded an Euclidean distance of 1.12.

`O=c1cc(N2CCOCC2)oc2c(-c3cccc4c3sc3ccccc34)cccc12`: the Euclidean distance is 3.31. To `CC(C)Oc1ccc2c(=O)c(-c3ccccc3)coc2c1` [Ipriflavone (Osteofix)] belongs 1.17; to `CNCCC(Oc1ccc(C(F)(F)F)cc1)c1ccccc1` (stereo not given) [Fluoxetine HCl], 1.78; to `FC(F)(F)c1ccc(CNc2ccc(Cc3c[nH]c4ncc(Cl)cc34)cn2)cn1` [Pexidartinib (PLX3397)], 1.53. As for `Cc1ccc([C@@H]2O[C@H](CO)[C@@H](O)[C@H](O)[C@H]2O)cc1Cc1ccc(-c2ccc(F)cc2)s1` [Canagliflozin hemihydrate], the figure is 1.44; as for `CC1(C)CCC[C@]2(C)[C@H]3CC(=O)O[C@]3(C)CC[C@@H]12` [Sclareolide], 0.844; as for `Cc1ccc2c(Cl)cc(Cl)c(O)c2n1` [Chlorquinaldol], 2.53. To `COc1ccc(CN2CCN(C(c3ccc(F)cc3)c3ccc(F)cc3)CC2)c(OC)c1OC` [Lomerizine 2HCl] belongs 1.08. `C#Cc1cccc(Nc2ncnc3cc(OCCOC)c(OCCOC)cc23)c1` [Erlotinib] displayed an Euclidean distance of 3.62. Compound `Oc1c2ccccc2c2c3c(cccc13)N=N2` yielded an Euclidean distance of 0.94. To `CC[C@@H]1/C=C(\C)C[C@H](C)C[C@H](OC)[C@H]2O[C@@](O)(C(=O)C(=O)N3CCCC[C@H]3C(=O)O[C@H](/C(C)=C/[C@@H]3CC[C@@H](O)[C@H](OC)C3)[C@H](C)[C@@H](O)CC1=O)[C@H](C)C[C@@H]2OC` [Ascomycin (FK520)] belongs 1.43; to `CC(C)(C(=O)O)c1ccc(C(O)CCCN2CCC(C(O)(c3ccccc3)c3ccccc3)CC2)cc1` (stereo not given) [Fexofenadine HCl], 0.629.

The compound `CCC(=O)NS(=O)(=O)c1ccc(-c2c(-c3ccccc3)noc2C)cc1` [Parecoxib] registered an Euclidean distance of 1.11. To `Cn1cc(-c2ccc3c(c2)ncn3-c2cc(NS(=O)(=O)C3CC3)cc(-c3ccc(F)cc3F)c2)cn1` belongs 4.3. To `COC(=O)/C=C/C(=O)OCCN1C(=O)CCC1=O` [Diroximel Fumarete] belongs 1.24. With `N=C(N)N` [Guanidine HCl], the Euclidean distance was found to be 0.612. As for `O=C(O)c1ccccc1O` [Salicylic acid], the figure is 0.648. `CCCC(CCC)C(=O)O` [Divalproex Sodium] gave an Euclidean distance of 0.846. `C[C@@H](O)[C@H]1C(=O)N2C(C(=O)O)=C(S[C@@H]3CN[C@H](C(=O)N(C)C)C3)[C@H](C)[C@H]12` [Meropenem Trihydrate] yielded an Euclidean distance of 0.87.

In the case of `Cc1ccc(C(=O)N(CCCN)[C@@H](c2nc3cc(Cl)ccc3c(=O)n2Cc2ccccc2)C(C)C)cc1`, the Euclidean distance is 2.49. Regarding `CC(=O)Nc1cccc2c1c(Sc1ccc(Cl)cc1)c(C)n2CC(=O)O`, the Euclidean distance was 0.772. As for `C=CC1=C(C(=O)O)N2C(=O)[C@@H](NC(=O)/C(=N\O)c3csc(N)n3)[C@H]2SC1` [Cefdinir], the figure is 1.4.

Compound `Cc1cc(-c2ncc(CC(=O)Nc3ccc(-c4cnccn4)cn3)cc2C)ccn1` came in with an Euclidean distance of 0.878.

Compound `CC1=C(CC(=O)O)c2cc(F)ccc2/C1=C\c1ccc([S+](C)[O-])cc1` (stereo not given) [Sulindac] gave an Euclidean distance of 0.812. To `Cc1ccc(C(=O)Nc2ccc(CN3CCN(C)CC3)c(C(F)(F)F)c2)cc1C#Cc1cnc2cccnn12` belongs 1.08. In turn, `CN1C(=O)[C@@H](NC(=O)c2n[nH]c(Cc3ccccc3)n2)COc2ccccc21` returned an Euclidean distance of 1.02.

`CN(C)CCN(Cc1ccc(Cl)cc1)c1ccccn1` [Chloropyramine hydrochloride]: the Euclidean distance amounted to 1.03.

`CCCN(CCC)C(=O)C1=Cc2ccc(-c3ccc(C(=O)N4CCCC4)cc3)cc2N=C(N)C1` [Motolimod (VTX-2337)] yielded an Euclidean distance of 1.27.
